Here are results for four compounds from PubChem BioAssay (NCI).

Compounds without any hit were thinned out: in the full panel of roughly 79,000, 15% have a hit. Values without a mark were called inactive. The source made the active and inactive calls. No stated cut-off is given here; in the data, active means growth inhibition above about 70%; inactive means the rest.

Test [1] can be described thus: NCI Yeast Anticancer Drug Screen. Data for the rad50 strain (AID 155).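 Further: 0% = growth of vehicle-only cultures of the same strain.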 To be noted: S. cerevisiae rad50 strain growth inhibition, stronger effect = higher value. In outline: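 Cells are treated with compound, grown, and their growth is then scored against vehicle-only cultures of the same repair-deficient yeast strain.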
Test [2] is described as follows: NCI Yeast Anticancer Drug Screen. Data for the mec2-1 strain (AID 157). To be noted: S. cerevisiae mec2-1 strain, stronger effect = higher value. In outline: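 Strain: mec2-1 (DNA repair/cell cycle alteration). Compound exposure, then growth measured; inhibition expressed relative to vehicle.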
A short description of test [3]: NCI Yeast Anticancer Drug Screen. Data for the sgs1 mgt1 strain (AID 161).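 Further: 0% = growth of cultures given vehicle only.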 To be noted: S. cerevisiae sgs1 mgt1 strain, stronger effect = higher value. In outline: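 Mutant yeast exposed to compound; growth scored against vehicle-only wells.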
Test [4] in a line: NCI Yeast Anticancer Drug Screen. Data for the cln2 rad14 strain (AID 165).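 Further: 0% = growth equal to vehicle treated cultures.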 To be noted: S. cerevisiae cln2 rad14 strain, stronger effect = higher value. In outline: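 Compounds are applied to the cln2 rad14 yeast strain, and growth is then compared with that of vehicle-treated cultures to give inhibition.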
The nature of test [5]: NCI Yeast Anticancer Drug Screen. Data for the bub3 strain (AID 167). To be noted: S. cerevisiae bub3 mutant strain, stronger effect = higher value. In outline:
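Part of a panel of yeast mutants defective in DNA damage repair or cell cycle regulation. Each strain is grown with compound, and inhibition is calculated relative to solvent-treated cultures.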

The nature of test [6]: NCI Yeast Anticancer Drug Screen. Data for the mlh1 rad18 strain (AID 175). To be noted: S. cerevisiae mlh1 rad18 strain growth inhibition, stronger effect = higher value. Summed up: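 Read-out is yeast growth inhibition, calculated against vehicle-only controls. The compound was applied to a strain engineered with DNA damage repair alterations.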
Setting [7] is: at 5.0 µM (retest, dose inferred, filed as 0.5).
Where [8] appears, read: at 50.0 µM (retest, dose inferred, filed as 5.0).

Turning to `Clc1cc[c]([Sn]([Cl])([O][Sn]([Cl])([c]2ccc(Cl)cc2)[c]2ccc(Cl)cc2)[c]2ccc(Cl)cc2)cc1`, the growth inhibition in test [1] (setting [7]) is 89% (active); in test [1] (setting [8]), 97% (active); in test [1] (at 50.0 µM), 86.5% (active); in test [2] (setting [7]) it was 95% (active); in test [2] (setting [8]), 98% (active); in test [2] (at 50.0 µM), 88.5% (active). In addition, the growth inhibition was 96% (active) in test [3] (setting [7]); 97% (active) in test [3] (setting [8]); 87.6% (active) in test [3] (at 50.0 µM); 42% in test [4] (setting [7]); 98% (active) in test [4] (setting [8]); 81.5% (active) in test [4] (at 50.0 µM). For the same compound, the growth inhibition in test [5] (setting [7]) was 97% (active); in test [5] (setting [8]) it was 98% (active); in test [5] (at 50.0 µM), 87% (active); in test [6] (setting [7]), 90% (active); in test [6] (setting [8]), 95% (active); in test [6] (at 50.0 µM) it was 92.7% (active).

Consider `CC(CC(C)[C@H]1CCC2[C@H]3C(CC[C@@]21C)[C@@]1(C)CCC(O)C[C@H]1C[C@@H]3O)C(=O)O` (some centres not stated), for which the growth inhibition was 10% in test [1] (setting [7]); 97% (active) in test [1] (setting [8]); 98.4% (active) in test [1] (at 50.0 µM); -7% in test [2] (setting [7]); 98% (active) in test [2] (setting [8]); 97.5% (active) in test [2] (at 50.0 µM). Besides, the growth inhibition in test [3] (setting [7]) was -4%; in test [3] (setting [8]), 97% (active); in test [3] (at 50.0 µM) it was 98.7% (active); in test [4] (setting [7]) it was -4%; in test [4] (setting [8]), 99% (active); in test [4] (at 50.0 µM), 97.1% (active). In addition, the growth inhibition in test [5] (setting [7]) was -20%; in test [5] (setting [8]), 98% (active); in test [5] (at 50.0 µM), 99% (active); in test [6] (setting [7]), 14%; in test [6] (setting [8]), 98% (active); in test [6] (at 50.0 µM), 98.2% (active).

As to `c1nc2nc(N3CCOCC3)nc(N3CCCCC3)c2[nH]1`, the growth inhibition in test [1] (setting [7]) was -22%; in test [1] (setting [8]), -14%; in test [1] (at 50.0 µM) it was -1.35%; in test [2] (setting [7]) it was -18%; in test [2] (setting [8]), -18%; in test [2] (at 50.0 µM) it was 3.25%. Moreover, the growth inhibition in test [3] (setting [7]) is 2%; in test [3] (setting [8]), 2%; in test [3] (at 50.0 µM) it was 2.45%; in test [4] (setting [7]) it was -2%; in test [4] (setting [8]) it was 0%; in test [4] (at 50.0 µM), 6.7%. Further, the growth inhibition in test [5] (setting [7]) was -1%; in test [5] (setting [8]), -9%; in test [5] (at 50.0 µM), -43.2%; in test [6] (setting [7]), -19%; in test [6] (setting [8]), 10%; in test [6] (at 50.0 µM) it was -0.15%.

As for `COc1cc(NCCCCCCCC2CCCCN2)c2ncccc2c1` (configuration not stated), the growth inhibition in test [1] (setting [7]) was -1%; in test [1] (setting [8]) it was 95% (active); in test [1] (at 50.0 µM) it was 86.2% (active); in test [2] (setting [7]), 6%; in test [2] (setting [8]), 96% (active); in test [2] (at 50.0 µM), 79% (active). For the same compound, the growth inhibition in test [3] (setting [7]) is 11%; in test [3] (setting [8]), 98% (active); in test [3] (at 50.0 µM), 98.5% (active); in test [4] (setting [7]), 0%; in test [4] (setting [8]) it was 94% (active); in test [4] (at 50.0 µM) it was 96.5% (active). Moreover, the growth inhibition was 0% in test [5] (setting [7]); 88% (active) in test [5] (setting [8]); 98.5% (active) in test [5] (at 50.0 µM); 32% in test [6] (setting [7]); 96% (active) in test [6] (setting [8]); 98.4% (active) in test [6] (at 50.0 µM).
